The values that follow come from PubChem BioAssay AID1345085 (National Center for Advancing Translational Sciences (NCATS), 2018).

Molecules are shown by their SMILES. Records with an inconclusive call do not appear. Active and inactive are the calls of the source. Calls come from the whole dose curve; as a rule, active = well fitted cell-killing curve with a large enough effect; inconclusive = small, poorly fitted or top-dose-only effect, or effect the other way; inactive = no such curve, though single readings can be large or run the other way.
Potency is the fitted concentration of half-maximal effect.

In this experiment the test system is C33A. Nature of the experiment: Confirmatory qHTS for gynecologic anti-cancer compounds from libraries of approved drugs and bioactive compounds. Note: nearly all actives have a fitted effect of over 55% in size. Particulars: gynecologic cancer cell panel viability, ATPlite luminescence, 48 h; series mostly up to 57.6 µM. The method in brief:
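Cells (1,000/well) plated 16 h, then exposed 48 h at 37 °C to 11 concentrations (1:3) from 57.5 uM to 0.977 nM. Viability by ATPlite luminescence after 15 min; IC50 derived, with HEK 293T used for selectivity index.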
Regarding `Cc1cc(Nc2cc(N3CCN(C)CC3)nc(/C=C/c3ccccc3)n2)n[nH]1`, the Potency was 21.7 µM (active).
Take `O=C(CCCCCCNC(=O)c1cnc(N(c2ccccc2)c2ccccc2)nc1)NO`: the Potency is 10.9 µM (active).
Regarding `Cc1ccccc1C(OCCN(C)C)c1ccccc1` (stereo not drawn), the Potency result is “inactive”.
Regarding `COCCOc1nc(-c2ccc(Cl)c(Cl)c2)n(-c2ccc(NC(=O)CCl)cc2)n1`, the Potency was 4.32 µM (active).
On to `c1nc2nc(Nc3ccc(N4CCOCC4)cc3)nc(NC3CCCCC3)c2[nH]1`, for which the Potency result was “inactive”.
As to `CC(C)C[C@H](NC(=O)[C@H](CCc1ccccc1)NC(=O)CN1CCOCC1)C(=O)N[C@@H](Cc1ccccc1)C(=O)N[C@@H](CC(C)C)C(=O)[C@@]1(C)CO1`, the Potency is 6.11 µM (active).
`O=C1NC(=O)C(c2cnc3ccccn23)=C1c1cn2c3c(cccc13)CN(C(=O)N1CCOCC1)CC2`: the Potency entry was “inactive”.
For the molecule `Nc1ccccc1NC(=O)c1ccc(CNC(=O)OCc2cccnc2)cc1`, the Potency is 5.44 µM (active).
With `O=C(O)C1(Cc2cccc(Nc3nccs3)n2)CCC(Oc2cccc(Cl)c2F)CC1` (stereo not drawn), the Potency entry is “inactive”.
Turning to `CCN1CCN(Cc2ccc(-c3cc4c(NC(C)c5ccccc5)ncnc4[nH]3)cc2)CC1` (stereo not drawn), the Potency was 27.3 µM (active).
Then `N=C(N)c1ccc(OCCCCCOc2ccc(C(=N)N)cc2)cc1`, with “inactive”; and `Fc1cc(-c2cccc3ncc(-c4cnn(C5CCNCC5)c4)nc23)cc(F)c1CN1CCOCC1`, with 24.3 µM (active); and `NC(=O)c1cnc(-c2ccc(C3(N)CCC3)cc2)c(-c2ccccc2)c1`, with 19.3 µM (active).
`Cc1ccc(C(=O)Nc2ccc(CN3CCN(C)CC3)c(C(F)(F)F)c2)cc1C#Cc1cnc2cccnn12`: the Potency is 19.3 µM (active).
As to `CN(Cc1cnc2nc(N)nc(N)c2n1)c1ccc(C(=O)N[C@@H](CCC(=O)O)C(=O)O)cc1`, the Potency result was “inactive”.
With `O=C(c1ccc(F)c(F)c1Nc1ccc(I)cc1F)N1CC(O)([C@@H]2CCCCN2)C1`, the Potency was 27.3 µM (active).
Take `Cc1ccc(C(=O)Nc2ccc(CN3CCN(C)CC3)c(C(F)(F)F)c2)cc1C#Cc1cnc2[nH]ncc2c1`: the Potency was 17.2 µM (active).
On to `CCC1C(=O)N(C)c2cnc(Nc3ccc(C(=O)NC4CCN(C)CC4)cc3OC)nc2N1C1CCCC1` (stereo not drawn), for which the Potency was 0.0544 µM (active).
On to `COc1ccc2c(c1)c(CC(=O)O)c(C)n2C(=O)c1ccc(Cl)cc1`, for which the Potency result is “inactive”.
Then `O=C(O)c1ccc(Nc2ncc3c(n2)-c2ccc(Cl)cc2C(c2c(F)cccc2F)=NC3)cc1`, with “inactive”; and `Cn1c(=O)c(-c2c(Cl)cccc2Cl)cc2cnc(Nc3cccc(C(=O)O)c3)nc21`, with 5.44 µM (active); and `CCC1=CC2CN(C1)Cc1c([nH]c3ccccc13)[C@@](C(=O)OC)(c1cc3c(cc1OC)N(C)[C@H]1[C@@](O)(C(=O)OC)[C@H](OC(C)=O)[C@]4(CC)C=CCN5CC[C@]31[C@@H]54)C2` (stereo partly drawn), with 0.211 µM (active).
In the case of `C[C@]12CCC(=O)C=C1CC[C@@H]1[C@@H]2[C@@H](O)C[C@@]2(C)[C@H]1CC[C@]2(O)C(=O)CO`, the Potency entry is “inactive”.
On to `Cn1cc(-c2ccc3ncc(Cc4ccc5ncccc5c4)n3n2)cn1`, for which the Potency entry was “inactive”.
Then `CN(C)C/C=C/C(=O)Nc1cc2c(Nc3ccc(F)c(Cl)c3)ncnc2cc1OC1CCOC1` (stereo not drawn), with 6.85 µM (active).
Turning to `CCC1C(=O)N(C)c2cnc(Nc3ccc(C(=O)NC4CCC(N5CCN(CC6CC6)CC5)CC4)cc3OC)nc2N1C(C)C` (stereo not drawn), the Potency is 0.172 µM (active).
Turning to `Cc1cnc(Nc2ccc(F)cc2Cl)nc1-c1c[nH]c(C(=O)NC(CO)c2cccc(Cl)c2)c1` (stereo not drawn), the Potency result was “inactive”.
Then `Nc1cccc(-c2cc3c(Oc4cccc(O)c4)ncnc3[nH]2)c1`, with “inactive”; and `CC(=O)OC12COC1CC(O)C1(C)C(=O)C(O)C3=C(C)C(OC(=O)C(O)C(NC(=O)OC(C)(C)C)c4ccccc4)CC(O)(C(OC(=O)c4ccccc4)C21)C3(C)C` (stereo not drawn), with “inactive”.
As to `COc1cc(Nc2c(C#N)cnc3cc(OCCCN4CCN(C)CC4)c(OC)cc23)c(Cl)cc1Cl`, the Potency is 27.3 µM (active).
As to `NC(=O)Nc1cc(-c2cccc(F)c2)sc1C(=O)NC1CCCNC1` (stereo not drawn), the Potency was 0.485 µM (active).
Turning to `COc1ccccc1N1CCN(CC(O)COc2cccc3ccccc23)CC1` (stereo not drawn), the Potency result was “inactive”.
As for `CCc1cccc(CC)c1NC(=O)N1Cc2[nH]nc(NC(=O)c3ccc(N4CCN(C)CC4)cc3)c2C1`, the Potency entry is “inactive”.
